Inconclusive results are not listed. Calls of active or inactive are those of the source. Unless noted, calls come from the whole dose curve.
Assays:
[1] = Nuclear factor erythroid 2-related factor 2/antioxidant responsive element (Nrf2/ARE) small molecule agonists: qHTS cell viability counter screen in human keratinocytes (AID 1919968; active = well fitted curve in the direction sought with a large enough effect in the repeat runs; an effect the other way counts as inactive or inconclusive; note: nearly all actives have a fitted effect of over 55% in size)
In short: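 Cytotoxicity was multiplexed with the Nrf2/ARE luciferase assay in the same wells. Stably transfected HaCaT keratinocytes were treated with test compounds for 23 h at 37 C. Cell viability was then measured by CellTiter-Fluor fluorescence.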

[2] = Nuclear factor erythroid 2-related factor 2/antioxidant responsive element (Nrf2/ARE) small molecule agonists: luciferase reporter gene qHTS assay in human keratinocytes (AID 1919969); note: nearly all actives have a fitted effect of over 35% in size
[3] = target: Gonadotropin-releasing hormone receptor (Homo sapiens) (UniProt P30968); assay: Human gonadotropin-releasing hormone receptor (GnRHR) small molecule agonists, calcium flux assay in GnRHR-HEK293 cells (AID 1920063); note: nearly all actives have a fitted effect of over 35% in size
Sequence of Gonadotropin-releasing hormone receptor (Homo sapiens) (P30968 whole entry, looked up): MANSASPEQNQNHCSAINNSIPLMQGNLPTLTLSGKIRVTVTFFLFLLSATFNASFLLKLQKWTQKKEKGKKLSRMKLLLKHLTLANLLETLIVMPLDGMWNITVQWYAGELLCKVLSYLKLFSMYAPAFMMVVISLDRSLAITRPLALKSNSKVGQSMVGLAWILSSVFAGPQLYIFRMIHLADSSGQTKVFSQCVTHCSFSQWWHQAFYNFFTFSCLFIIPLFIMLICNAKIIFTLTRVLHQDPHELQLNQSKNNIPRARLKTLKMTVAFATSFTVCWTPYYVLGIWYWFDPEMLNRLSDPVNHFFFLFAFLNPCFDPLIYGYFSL
In short: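 Agonist activity was measured as intracellular calcium flux in HEK293 cells engineered to stably express human GnRHR. After dye loading for 1 hour at 37 C, compounds in DMSO were added and fluorescence was followed for 3 minutes.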

[4] = target: KiSS-1 receptor (Homo sapiens) (UniProt Q969F8); assay: Human kisspeptin (KISS1R) small molecule agonists, calcium flux assay in KISS1R-HEK293 cells (AID 1920064; active = well fitted curve in the direction sought with a large enough effect in the repeat runs; an effect the other way counts as inactive or inconclusive)
Sequence of KiSS-1 receptor (Homo sapiens) (Q969F8 whole entry, looked up): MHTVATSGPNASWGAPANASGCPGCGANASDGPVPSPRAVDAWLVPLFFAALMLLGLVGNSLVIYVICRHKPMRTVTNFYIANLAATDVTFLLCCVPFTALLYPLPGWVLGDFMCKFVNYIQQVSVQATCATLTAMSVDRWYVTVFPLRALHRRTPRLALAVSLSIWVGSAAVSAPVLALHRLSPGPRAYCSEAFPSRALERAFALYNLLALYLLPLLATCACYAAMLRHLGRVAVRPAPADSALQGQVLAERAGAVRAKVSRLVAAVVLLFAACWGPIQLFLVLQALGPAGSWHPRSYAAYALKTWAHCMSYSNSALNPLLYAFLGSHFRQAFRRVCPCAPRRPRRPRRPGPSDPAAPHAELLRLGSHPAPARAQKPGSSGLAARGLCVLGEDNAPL
In short: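 Agonist activity is monitored as intracellular calcium rise in engineered HEK293 cells carrying human KISS1R. Cells are dye-loaded for 1 h at 37 C before compound addition, and fluorescence is recorded for 3 min.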

[5] = p53 small molecule agonists, cell-based qHTS assay with human liver microsomes (AID 1963577)
In short: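 p53RE-bla cells, 4,000/well, compound added after 5 h, with human liver microsomes 0.5 mg/mL and NADPH 0.5 mg/mL final; 16 h at 37 C, then LiveBLAzer 2 h RT, fluorescence.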

[6] = p53 small molecule agonists, cell-based qHTS assay with rat liver microsomes (AID 1963578)
In short: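 p53RE-bla cells, 4,000/well, pre-incubated 5 h, then given compounds plus rat liver microsomes (0.5 mg/mL final) and NADPH (0.5 mg/mL final). Incubation 16 h at 37 C; beta-lactamase reporter read by LiveBLAzer fluorescence after 2 h at room temperature.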

[7] = p53 small molecule agonists, cell-based qHTS assay with rat liver microsomes: qHTS cell viability counter screen (AID 1963580); note: nearly all actives have a fitted effect of over 45% in size
In short: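 Rat liver microsome (0.5 mg/mL final) and NADPH (0.5 mg/mL final) co-incubation with compounds for 16 h at 37 C on HCT-116 p53RE-bla cells; cytotoxicity taken from intracellular ATP luminescence.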

[8] = p53 small molecule agonists, cell-based qHTS assay: qHTS cell viability counter screen (AID 1963581); note: nearly all actives have a fitted effect of over 45% in size
In short: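 Viability was counter-screened in parallel with the p53 agonist reporter by measuring intracellular ATP luminescence in the same HCT-116 p53RE-bla wells after 16 h compound treatment at 37 C.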

[9] = p53 small molecule agonists, cell-based qHTS assay (AID 1963582; active = well fitted activation curve with a large enough effect in the signal ratio in the repeat runs, not every such curve was filed as active; the % refers to the signal ratio)
In short: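 Cells carrying a p53-responsive bla reporter are treated with test compounds for 16 h at 37 C; beta-lactamase activity is then detected with LiveBLAzer B/G FRET substrate after 2 h at room temperature.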

[10] = target: 5-hydroxytryptamine receptor 2A (Homo sapiens) (UniProt P28223); assay: 5-hydroxytryptamine receptor 2A (HTR2A) small molecule antagonists, cell-based qHTS assay (AID 1963586); note: nearly all actives have a fitted effect of over 45% in size
Sequence of 5-hydroxytryptamine receptor 2A (Homo sapiens) (P28223 whole entry, looked up): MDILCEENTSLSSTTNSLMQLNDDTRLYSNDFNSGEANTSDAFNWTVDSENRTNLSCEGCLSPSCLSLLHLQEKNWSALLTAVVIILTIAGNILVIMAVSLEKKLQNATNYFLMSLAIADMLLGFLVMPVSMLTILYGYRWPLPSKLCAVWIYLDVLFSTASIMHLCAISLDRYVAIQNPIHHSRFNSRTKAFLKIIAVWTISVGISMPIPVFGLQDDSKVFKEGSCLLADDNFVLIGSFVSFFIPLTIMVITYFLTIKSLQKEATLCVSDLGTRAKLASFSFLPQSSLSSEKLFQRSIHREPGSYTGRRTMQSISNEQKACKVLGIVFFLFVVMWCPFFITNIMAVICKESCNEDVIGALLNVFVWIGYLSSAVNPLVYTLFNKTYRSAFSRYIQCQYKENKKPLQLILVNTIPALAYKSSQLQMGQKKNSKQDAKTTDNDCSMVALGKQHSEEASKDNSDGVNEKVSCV
In short: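 CHO cells stably expressing human HTR2A were plated for 18 h at 37 C, then loaded with calcium dye for 1 h. Compounds were preincubated 5 min at room temperature before DOI (4 nM solution) was added. Kinetic fluorescence was read for 3 min.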

[11] = target: 5-hydroxytryptamine receptor 2A (Homo sapiens) (UniProt P28223); assay: 5-hydroxytryptamine receptor 2A (HTR2A) small molecule agonists, cell-based qHTS assay (AID 1963587); note: nearly all actives have a fitted effect of over 30% in size
In short: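 Kinetic calcium-flux fluorescence (2 min, 1 sec intervals) after compound addition in agonist mode. HTR2A-CHO cells were cultured 18 h, then dye-loaded 1 h at 37 C.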

[12] = target: Muscarinic acetylcholine receptor M1 (Homo sapiens) (UniProt P11229); assay: Cholinergic receptor muscarinic 1 (CHRM1) small molecule antagonists, cell-based qHTS assay (AID 1963588); note: nearly all actives have a fitted effect of over 40% in size
Sequence of Muscarinic acetylcholine receptor M1 (Homo sapiens) (P11229 whole entry, looked up): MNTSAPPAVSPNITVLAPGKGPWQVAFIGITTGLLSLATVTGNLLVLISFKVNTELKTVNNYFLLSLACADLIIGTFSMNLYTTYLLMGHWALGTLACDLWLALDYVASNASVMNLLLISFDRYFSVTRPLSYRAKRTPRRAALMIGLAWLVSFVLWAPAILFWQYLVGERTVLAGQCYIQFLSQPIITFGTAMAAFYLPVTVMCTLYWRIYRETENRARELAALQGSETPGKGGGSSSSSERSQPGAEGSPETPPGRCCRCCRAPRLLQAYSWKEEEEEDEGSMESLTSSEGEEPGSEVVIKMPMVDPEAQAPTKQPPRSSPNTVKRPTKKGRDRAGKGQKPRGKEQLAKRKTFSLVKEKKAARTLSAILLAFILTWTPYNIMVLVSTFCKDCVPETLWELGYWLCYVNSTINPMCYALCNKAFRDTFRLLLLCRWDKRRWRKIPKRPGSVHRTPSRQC
In short: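 Compounds were tested at 15 concentrations in three independent runs. Dye-loaded CHRM1-CHO cells were exposed 5 min at room temperature before stimulation by acetylcholine added at 50nM. Intracellular calcium was read kinetically on FDSS for 3 min.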

[13] = cAMP Responsive Elements (CRE) small molecule agonists, cell-based qHTS assay (AID 1963590)
In short: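 Cells carrying a CRE-driven beta-lactamase reporter (HEK 293T) are seeded, incubated overnight (18 h), and treated with test compounds for 3 h at 37 C; reporter activity is then detected with a FRET substrate after 2 h at room temperature.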

[14] = cAMP Responsive Elements (CRE) small molecule antagonists, cell-based qHTS assay (AID 1963591; active = well fitted inhibition curve with a large enough effect in the signal ratio in the repeat runs, not every such curve was filed as active; the % refers to the signal ratio)
In short: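 Cells (CRE-bla HEK 293T, DMEM with 10% dialyzed FBS and 25 mM HEPES) are seeded and incubated 18 h. Compounds are added with NKH477 agonist at 0.25 uM final for 3 h, then FRET substrate for 2 h.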

[15] = target: Beta-2 adrenergic receptor (Homo sapiens) (UniProt P07550); assay: Adrenergic beta2 receptor (ADRB2) small molecule antagonists, cell-based qHTS assay (AID 1963592); note: series mostly up to about 92 µM; nearly all actives have a fitted effect of over 50% in size
Sequence of Beta-2 adrenergic receptor (Homo sapiens) (P07550 whole entry, looked up): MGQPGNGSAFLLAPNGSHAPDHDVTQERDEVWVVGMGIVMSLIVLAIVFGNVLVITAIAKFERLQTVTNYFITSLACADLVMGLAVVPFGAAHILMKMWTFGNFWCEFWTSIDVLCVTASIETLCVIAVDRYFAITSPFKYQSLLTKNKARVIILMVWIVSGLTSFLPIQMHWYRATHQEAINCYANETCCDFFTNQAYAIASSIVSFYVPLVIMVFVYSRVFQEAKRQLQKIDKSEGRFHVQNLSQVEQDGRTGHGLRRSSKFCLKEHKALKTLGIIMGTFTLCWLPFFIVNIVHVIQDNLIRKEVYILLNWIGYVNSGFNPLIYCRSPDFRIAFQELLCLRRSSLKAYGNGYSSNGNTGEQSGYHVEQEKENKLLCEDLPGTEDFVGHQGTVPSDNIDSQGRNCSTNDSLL
In short: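 Assay format: CHO-ADRB2 cells, 18-20hr seeding at 37C/5% CO2, then compound plus 1nM isoproterenol agonist mix for 0.5hr RT. Homogeneous time-resolved fluorescence cAMP detection after 1hr, expressed as 665/615 nm ratio.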

[16] = target: D(2) dopamine receptor (Homo sapiens) (UniProt P14416); assay: Dopamine D2 receptor (DRD2) small molecule agonists, cell-based qHTS assay (AID 1963594); note: nearly all actives have a fitted effect of over 35% in size
Sequence of D(2) dopamine receptor (Homo sapiens) (P14416 whole entry, looked up): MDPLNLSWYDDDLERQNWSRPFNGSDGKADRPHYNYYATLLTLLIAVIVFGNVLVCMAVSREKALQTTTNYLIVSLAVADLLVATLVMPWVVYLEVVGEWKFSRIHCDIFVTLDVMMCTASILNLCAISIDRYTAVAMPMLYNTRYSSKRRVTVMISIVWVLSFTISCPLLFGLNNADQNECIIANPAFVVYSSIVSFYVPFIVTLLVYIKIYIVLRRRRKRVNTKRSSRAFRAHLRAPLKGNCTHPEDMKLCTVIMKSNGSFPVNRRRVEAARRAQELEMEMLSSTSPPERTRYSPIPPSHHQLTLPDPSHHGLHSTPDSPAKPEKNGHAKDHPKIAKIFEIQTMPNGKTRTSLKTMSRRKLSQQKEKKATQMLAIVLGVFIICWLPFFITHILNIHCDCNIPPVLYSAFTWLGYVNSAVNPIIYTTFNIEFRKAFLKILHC
In short: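 cAMP accumulation in DRD2-HEK293 cells measured by HTRF after 1 h detection; compounds added 10 min before NKH477 (200nM […]) forskolin-analogue stimulation, 30 min at room temperature, with Ro20-1724 present at 0.1 mM final.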

[17] = target: D(2) dopamine receptor (Homo sapiens) (UniProt P14416); assay: Dopamine D2 receptor (DRD2) small molecule antagonists, cell-based qHTS assay (AID 1963595; active = well fitted inhibition curve with a large enough effect in the signal ratio in the repeat runs, with a control signal flat; the % refers to the signal ratio)
In short: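 HEK293 cells stably expressing DRD2 were preincubated with 0.1 mM Ro20-1724, then with compound for 10 min at room temperature. Cells were stimulated with 200 nM NKH477 plus 12 nM quinpirole for 30 min, and cAMP was read by HTRF.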

[18] = p53 small molecule agonists, cell-based qHTS assay with human liver microsomes: qHTS cell viability counter screen (AID 1963579); note: nearly all actives have a fitted effect of over 45% in size
In short: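 p53RE-bla cells, 4,000/well, dosed 5 hours after plating, with human liver microsomes (0.5 mg/mL final) plus NADPH (0.5 mg/mL final), 16 hours at 37 C. Viability read as CellTiter-Glo luminescence after 30 min at room temperature.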

[19] = target: Muscarinic acetylcholine receptor M1 (Homo sapiens) (UniProt P11229); assay: Cholinergic receptor muscarinic 1 (CHRM1) small molecule agonists, cell-based qHTS assay (AID 1963589); note: nearly all actives have a fitted effect of over 35% in size
In short: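 Cells were plated and incubated 18 h at 37 C/5% CO2, loaded with calcium dye for 1 h at 37 C, then treated with compounds in DMSO. Fluorescence was recorded kinetically at 1 sec intervals.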

[20] = target: Beta-2 adrenergic receptor (Homo sapiens) (UniProt P07550); assay: Adrenergic beta2 receptor (ADRB2) small molecule agonists, cell-based qHTS assay (AID 1963593);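 note: CHO cells stably overexpressing human ADRB2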
In short: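 CHO cells stably over-expressing ADRB2 were plated overnight at 37C, then dosed with compounds plus a stimulation mix containing 100uM IBMX and 25uM Ro-20-1724 for 0.5hr at room temperature. cAMP was measured by HTRF competition, 1hr.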

Measured: Potency

O=Cc1ccco1
not listed: [18] | [19] | [20]
inactive: all other assays above

CCC(Cl)[N+](=O)[O-] (stereo unspecified)
not listed: [8] | [13] | [20]
inactive: all other assays above

CC1(C)[C@H](C(=O)O[C@H](C#N)c2cccc(Oc3ccccc3)c2)[C@@H]1/C=C(\Cl)C(F)(F)F
not listed: [13] | [18]
inactive: all other assays above

C=C(C)CCl
not listed: [8] | [19] | [20]
inactive: all other assays above

O=NN1CCOCC1
not listed: [6] | [7]
inactive: all other assays above

CCNc1nc(Cl)nc(NCC)n1
not listed: [7] | [10] | [14] | [20]
inactive: all other assays above

CCC(C)(CC)c1cc(NC(=O)c2c(OC)cccc2OC)on1
not listed: [5] | [6] | [9] | [13] | [14] | [19] | [20]
inactive: all other assays above
